Tau fluor counter = counter-screen for tau fibril formation inhibitors. actives 0.93% (n = 280,000). tau K18 P301L Alexa594 fluorescence, heparin fibrillization. Potency, µM (titrated, usually from 57.7 µM), without a hit: at the top dose activity change, negative = decrease. AID 1463; also: potency is read from the fitted curve at half-maximal effect; nearly all actives have a fitted effect of over 55% in size
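Human tau K18 P301L (15 uM unlabeled, 0.24 uM Alexa 594-labeled) in 100 mM sodium acetate pH 7 with 20 uM heparin, 6 hr at 37 C. ThT 30 uM added, 1 hr ambient; Alexa 594 FP and total fluorescence read at 555/632 nm.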
Sfp PPTase inh = Sfp phosphopantetheinyl transferase inhibition; Q9F4F7; Biochemical Sfp PPTase activity, qHTS; Potency, µM, for the others: largest response in the series, negative = inhibition, most hits filed as inhibitors; actives 3.5% (n = 310,000); AID 1490;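 also: the enzyme is Sfp with the accession as filed and its product quenches rhodamine fluorescence; potency is read from the fitted curve at half-maximal effect; 0% = enzyme reaction without inhibitor and -100% = no enzyme wells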
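Compounds were incubated with enzyme (final 15 nM) for 15 min at room temperature before substrate addition started the reaction. Fluorescence at 525 nm excitation, 598 nm emission was recorded immediately and after 30 minutes.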
Tau fibril ThT = blocks human tau fibril formation measured by thioflavin T; P10636; recombinant tau K18 P301L (four-repeat tau fragment), heparin-induced fibrillization, ThT fluorescence; Potency, µM (highest dose often 57.4 µM), inactives show at the highest dose activity, negative = inhibition, hits mostly inhibitors; actives 2.1% (n = 270,000); AID 1460; also: potency is read from the fitted curve at half-maximal effect; nearly all actives have a fitted effect of over 55% in size
Target sequence (P10636 561-689 P618L limits assumed): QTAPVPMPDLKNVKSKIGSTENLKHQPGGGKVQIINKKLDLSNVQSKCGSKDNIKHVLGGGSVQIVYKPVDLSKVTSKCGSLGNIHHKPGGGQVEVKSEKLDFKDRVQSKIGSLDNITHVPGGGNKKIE
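Heparin-induced (20 uM) aggregation of recombinant human K18 P301L tau, 15 uM unlabeled with 0.24 uM labeled, pH 7 acetate buffer, 6 hr at 37 C with compound. Fibrils quantified by 30 uM ThT fluorescence after 1 hr ambient incubation.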
G9a block = inhibitors of human histone lysine methyltransferase G9a | Q96KQ7 | AID 504332 | actives 8.8% (n = 350,000) | G9a H3K9 monomethylation, AlphaScreen, 2 h | Potency, µM (top dose mostly 102 µM), inactives show at the highest dose activity, negative = inhibition, hits mostly inhibitors; also: potency is read from the fitted curve at half-maximal effect; nearly all actives have a fitted effect of over 75% in size
Target sequence (Q96KQ7 913-1193 limits assumed): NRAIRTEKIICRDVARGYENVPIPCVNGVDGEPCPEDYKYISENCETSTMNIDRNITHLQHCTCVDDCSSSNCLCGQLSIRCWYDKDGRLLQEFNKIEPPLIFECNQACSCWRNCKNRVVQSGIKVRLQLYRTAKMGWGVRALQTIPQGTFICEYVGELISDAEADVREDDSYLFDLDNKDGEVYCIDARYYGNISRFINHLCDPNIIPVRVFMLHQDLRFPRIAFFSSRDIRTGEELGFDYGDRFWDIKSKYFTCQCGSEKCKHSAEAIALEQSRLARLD
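G9a (20 nM) was preincubated 15 min with compound, then reacted 2 h at room temperature with 500 nM biotin-H3K9 peptide and 20 µM SAM. Monomethyl-H3K9 detected by AlphaScreen using anti-H3K9me1 antibody.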
Coupling enz = counter-screen for Giardia aldolase inhibitors: coupling enzyme system. coupling enzyme system counterscreen, AmpLite Red fluorescence. activity change, negative = inhibition, % at 58.2 µM, hits read low. actives 0.67% (n = 290,000); in the data active = activity change below about -30%
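Compounds tested against the coupling enzymes alone at 57.5 uM final; readout was AmpLite Red fluorescence (525/598 nm) after 20 min at RT.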
Tau FP inhib = tau fibrillization inhibition (FP) | P10636 | K18 P301L tau heparin fibrillization, Alexa594 FP, 6 h | Potency, µM (top dose mostly 57.7 µM), for inactives: top-dose activity, negative = inhibition, actives largely listed as inhibitors | actives 0.39% (n = 280,000); also: potency is read from the fitted curve at half-maximal effect; nearly all actives have a fitted effect of over 55% in size
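K18 P301L tau (15 uM unlabeled/0.24 uM Alexa 594-labeled, final) + compound + heparin 20 uM final; 100 mM NaOAc pH 7; 6 hr 37 C; ThT 30 uM final added, 1 hr RT; FP ex 555/em 632 nm.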
* = called active by the depositor; ? = inconclusive; . = not tested or not shown; ! = not confirmed by another sample; [ ] = dose if it differs, or a comment. This is a sample that favours compounds with a hit; in the whole collection about 11% have one here. Unless noted, calls follow the shape of the dose curve; as a rule, active = well fitted curve in the direction sought with a large enough effect; inconclusive = small, poorly fitted or top-dose-only effect, or another doubt; inactive = no such curve, though single readings can be large; an effect the other way counts as inactive or inconclusive. Unless noted, % is scaled to controls: 0 for no effect and ±100 for the full control effect.

SMILES	Tau fluor counter	Sfp PPTase inh	Tau fibril ThT	G9a block	Coupling enz	Tau FP inhib
CC(C)(C)CN1CCNC(=O)C1CC(=O)NCc1cccc(-n2cccn2)c1 (stereo not given)	-7%	-9%	-14%	.	0	6%
COc1ccc(CCN2C(=O)CN(C3CCCCCC3)C(=O)C2c2ccc(Cl)cc2)cc1OC (stereo not given)	2%	.	-9%	-7%[59 µM]	.	3%
N#CC(C#N)=C1C=CC=CN1/C(=C\c1ccco1)C(=O)c1ccc(Cl)cc1	?	14µM*	22µM*	?	0	28µM*
COc1cc([N+](=O)[O-])ccc1NC(=O)Nc1ccc2c(c1)OCCO2	16µM*[quencher]	?	13µM*	.	-10	?
CC1=C(C(=O)Nc2ccccc2)C(c2cccs2)n2nc(SCc3ccccc3F)nc2N1 (stereo not given)	1%	.	3%	-21%[59 µM]	.	-8%
Cc1c(Cc2ccccc2)c(=O)oc2c(O)c(O)ccc12	-29%	-22%	?	4µM*	-18	-5%
Cc1cc2nc3s/c(=C/c4ccc(-c5ccccc5C(=O)O)o4)c(=O)n3c2cc1C	.	79µM*	.	3.5µM*	4	.
CC(=O)C1=C(O)C(=O)N(Cc2ccccc2)C1c1ccc(Br)cc1 (stereo not given)	.	11%	.	22%[2.33 µM]	16	.
COc1ccc(CN2CCNC(=O)C2CC(=O)N(C)CC2CCOCC2)cc1OC (stereo not given)	.	3%	.	79µM*	-1	.
CCc1ccccc1NC(=O)[C@H](Cc1ccccc1)N1Cc2ccccc2C1=O	-19%	.	-15%	6%[59 µM]	.	-7%
CCn1ncc(C2=NOC(C(=O)NCc3ccc(OC)cc3)C2)c1C (stereo not given)	-6%	0%	-7%	-6%[2.33 µM]	3	-4%
CC(C)(C)NC(=O)C(c1ccc(O)cc1)N(Cc1ccco1)C(=O)Cn1nnc(-c2cccs2)n1 (stereo not given)	-19%	-23%	-11%	20µM*	-3	-8%
COc1cc2ccccc2cc1C(=O)N(CCN(C)C)c1nc2ccc(C)cc2s1	.	79µM*	.	40µM*	2	.
Cc1ccc(CN(Cc2cccn2-c2nnc(N3CCCC3=O)s2)C(=O)Nc2cc(C)cc(C)c2)cc1	-3%	.	1%	-7%[59 µM]	.	-15%
CCOc1ccc(CNC(=O)c2cnc(SC)nc2C)cc1	3%	.	-5%	-1%[59 µM]	.	5%
Cc1cccc(C(=O)n2cnnc2N)c1	-16%	7%	?	22µM*	-2	2%
N#C/C(=C\c1ccc(-c2ccccc2[N+](=O)[O-])o1)C(N)=O	-13%	?	-10%	2%	-20	-6%
CC(C)(CO)NCC#Cc1ccccc1	9%	12%	8%	-32%	-1	-1%
O=C(NNC(=S)NC(=O)c1ccc(Br)cc1)c1cccc([N+](=O)[O-])c1	.	-6%	.	35µM*	7	.
C(=N/n1c2ccccc2c2ccccc21)/c1ccco1	?	-4%	?	?	-2	-7%
Cc1c(Cl)cccc1NC(CC(=O)c1ccccc1)C(=O)OCC(=O)c1cccs1 (stereo not given)	4%	8.9µM*	10%	35µM*	-3	-3%
COc1cccc(C(=O)NCC(=O)OCc2cc(=O)n3nc(C)sc3n2)c1	-10%	.	-12%	3%[59 µM]	.	?
CCn1c2ccccc2c2nc3ccccc3nc21	-11%	-18%	?	54%[59 µM]	-1	-6%
Cc1cccc(N=Cc2c(O)cc(C)oc2=O)c1	7%	12%	0%	?	-1	2%
COC(=O)c1ccc(C)c(NC(=O)CN(c2ccccc2)S(=O)(=O)N(C)C)c1	-14%	14%	-5%	6%	-1	-15%
SMILES	Tau fluor counter	Sfp PPTase inh	Tau fibril ThT	G9a block	Coupling enz	Tau FP inhib
CCOc1ccc(C(NC(=O)/C=C/c2ccco2)c2ccc(OC)c(OC)c2)cc1 (stereo not given)	-3%	?	-2%	28µM*	1	3%
COc1cc(C(C)=O)ccc1OCC(=O)N(CCC1=CCCCC1)c1c(N)n(Cc2ccccc2)c(=O)[nH]c1=O	.	.	.	-12%[2.33 µM]	.	.
Cc1nc2nc(NC(=O)c3ccc(Cl)cc3)[nH]n2c(=O)c1Cc1ccccc1	-10%	.	-18%	-23%[59 µM]	.	-13%
COc1ccc(-n2nc(C(=O)N3CCCCC3)c3c4ccccc4n(C)c3c2=O)cc1Cl	-13%	.	3%	25%[59 µM]	.	-12%
Cc1oc(-c2ccccc2)cc1C(=O)Nc1ccc(N(C)C)cc1	14µM*[quencher]	-14%	13µM*	2.2µM*	-3	5%
O=S(=O)(c1cccc2c(Cl)cccc12)N1CCCNCC1	?	-7%	?	19µM*!	-4	?
CC1=C(CCC(=O)O)c2cc3nc(cc4[nH]c(cc5[nH]c(cc1n2)c(C)c5C(C)O)c(C)c4C(C)O)C(C)=C3CCC(=O)O (stereo not given)	-23%	-16%	?	.	-8	?
COc1ccc(C(=O)/C=C2/C(=O)Nc3ccccc32)cc1OC	.	0%	.	-50%	2	.
COc1ccccc1NS(=O)(=O)c1cc(NC(=S)Nc2cc(C)cc(C)c2)ccc1Cl	32µM*[quencher]	-14%	-7%	?	-4	?
COc1ccc(/C(N)=N/OC(=O)C2CCC(=O)N2S(=O)(=O)c2ccc(C)cc2)cc1OC (stereo not given)	-3%	-11%	10%	-5%[59 µM]	4	-5%
O=C(Nc1nccs1)C(F)(F)C(F)(F)C(F)(F)C(=O)Nc1nccs1	-23%	-5%	?	3.2µM*	8	-9%
CCOC(=O)/C=C1\CC(C(=O)OCC)Oc2c(OC)cccc21 (stereo not given)	-11%[81.3 µM]	-21%	-14%[81.4 µM]	32µM*	-3	-9%[81.3 µM]
Cc1ccc(-n2c(C)cc(C3=NNC(=NC4CC4)SC3)c2C)cc1C	-13%	-29%	?	45µM*	1	-7%
CCCCCC(=O)N=Nc1c(O)[nH]c2ccc([N+](=O)[O-])cc12	-17%	6%	-11%	16%[59 µM]	1	3%
CCOC(=O)c1cc(S(=O)(=O)Nc2ccc(OC)cc2OC)cn1C	.	10%	.	27%	4	.
Cc1ccc(C)c(N2CCN(Cc3nnnn3C3CCCCC3)CC2)c1	-19%	79µM*	?	-49%[59 µM]	-2	-5%
CCN1C/C(=C/c2ccc(N3CCOCC3)cc2)C(=O)/C(=C/c2ccc(N3CCOCC3)cc2)C1	-10%	?	0.63µM*	40µM*	-4	-7%
COc1ccc(NC(=O)CSc2nncc3ccccc23)cc1	-8%	-2%	-15%	7%	1	6%
O=C(CN1CCN(S(=O)(=O)c2ccc3c(c2)OCCO3)CC1)Nc1cccc(F)c1	.	.	.	56µM*	.	.
Cc1ccc(Nc2nc(N)c([N+](=O)[O-])c(N3CCCC(C)C3)n2)cc1C (stereo not given)	?	11%	?	20µM*	-2	8%
Cc1cccc(-c2ocnc2C(=O)Nc2ccccc2NC(=O)c2ccccn2)c1	.	45µM*	.	-3%	-1	.

Bioassay records from PubChem BioAssay.
